Reference: publication PMC11006913

Tests used:
Experiment in all cases: PBM; 200 nM protein, PBS
Conditions in all cases: dsDNA, one strand shown
[1] = biological target: ALX4 (Homo sapiens, UniProt Q9H161 200-286)
[2] = biological target: ALX4 (Homo sapiens, UniProt Q9H161 200-286, Q225E)
[3] = biological target: HOXB6 (Homo sapiens, UniProt P17509 132-218, K202E)
[4] = biological target: HOXB6 (Homo sapiens, UniProt P17509 132-218)
Chain of HOXB6 (Homo sapiens, UniProt P17509 132-218) (P17509 132-218): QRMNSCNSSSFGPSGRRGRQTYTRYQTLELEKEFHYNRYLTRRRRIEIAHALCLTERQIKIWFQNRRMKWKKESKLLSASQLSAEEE

Chain of ALX4 (Homo sapiens, UniProt Q9H161 200-286) (Q9H161 200-286): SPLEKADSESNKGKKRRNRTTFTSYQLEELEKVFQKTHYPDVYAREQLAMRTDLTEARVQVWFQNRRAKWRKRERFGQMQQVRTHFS
Chain of ALX4 (Homo sapiens, UniProt Q9H161 200-286, Q225E) (Q9H161 200-286 Q225E): as the sequence (Q9H161 200-286) above, with Q26E counted along it
Chain of HOXB6 (Homo sapiens, UniProt P17509 132-218, K202E) (P17509 132-218 K202E): as the sequence (P17509 132-218) above, with K71E counted along it

Sequence | binding signal [1] | binding signal [2] | binding signal [3] | binding signal [4]
GGTTATCA | 9.51 upbm affinity estimate (log intensity, higher = more binding, comparable within an allelic series) | 9.1 upbm affinity estimate (log intensity, higher = more binding, comparable within an allelic series) | – | –
CCTCCTAC | 7.75 upbm affinity estimate (log intensity, higher = more binding, comparable within an allelic series) | 8.06 upbm affinity estimate (log intensity, higher = more binding, comparable within an allelic series) | – | –
GAATACAA | 9.67 upbm affinity estimate (log intensity, higher = more binding, comparable within an allelic series) | 9.34 upbm affinity estimate (log intensity, higher = more binding, comparable within an allelic series) | – | –
GCAGACCC | 7.9 upbm affinity estimate (log intensity, higher = more binding, comparable within an allelic series) | 8.2 upbm affinity estimate (log intensity, higher = more binding, comparable within an allelic series) | – | –
AATGGATA | 10.2 upbm affinity estimate (log intensity, higher = more binding, comparable within an allelic series) | 9.39 upbm affinity estimate (log intensity, higher = more binding, comparable within an allelic series) | – | –
CTCCCTTC | 7.88 upbm affinity estimate (log intensity, higher = more binding, comparable within an allelic series) | 8.19 upbm affinity estimate (log intensity, higher = more binding, comparable within an allelic series) | – | –
CCATCGGA | 8.15 upbm affinity estimate (log intensity, higher = more binding, comparable within an allelic series) | 8.29 upbm affinity estimate (log intensity, higher = more binding, comparable within an allelic series) | – | –
ACGCGGGA | 8.23 upbm affinity estimate (log intensity, higher = more binding, comparable within an allelic series) | 8.27 upbm affinity estimate (log intensity, higher = more binding, comparable within an allelic series) | – | –
CTGTCCAC | 7.93 upbm affinity estimate (log intensity, higher = more binding, comparable within an allelic series) | 8.3 upbm affinity estimate (log intensity, higher = more binding, comparable within an allelic series) | – | –
GCATTTGA | 9.56 upbm affinity estimate (log intensity, higher = more binding, comparable within an allelic series) | 9.16 upbm affinity estimate (log intensity, higher = more binding, comparable within an allelic series) | – | –
CCTGCAGG | 8.12 upbm affinity estimate (log intensity, higher = more binding, comparable within an allelic series) | 8.04 upbm affinity estimate (log intensity, higher = more binding, comparable within an allelic series) | 9.05 upbm affinity estimate (log intensity, higher = more binding, comparable within an allelic series) | 8.92 upbm affinity estimate (log intensity, higher = more binding, comparable within an allelic series)
CGACGCAG | 7.86 upbm affinity estimate (log intensity, higher = more binding, comparable within an allelic series) | 7.87 upbm affinity estimate (log intensity, higher = more binding, comparable within an allelic series) | – | –
ATTGGTGA | 10.4 upbm affinity estimate (log intensity, higher = more binding, comparable within an allelic series) | 9.78 upbm affinity estimate (log intensity, higher = more binding, comparable within an allelic series) | – | –
GCAGCTCC | 8.25 upbm affinity estimate (log intensity, higher = more binding, comparable within an allelic series) | 8.26 upbm affinity estimate (log intensity, higher = more binding, comparable within an allelic series) | – | –
CGGATGTC | 8.26 upbm affinity estimate (log intensity, higher = more binding, comparable within an allelic series) | 8.17 upbm affinity estimate (log intensity, higher = more binding, comparable within an allelic series) | – | –
CTCTCGCC | 7.89 upbm affinity estimate (log intensity, higher = more binding, comparable within an allelic series) | 8.06 upbm affinity estimate (log intensity, higher = more binding, comparable within an allelic series) | – | –
CCATTATC | 11.3 upbm affinity estimate (log intensity, higher = more binding, comparable within an allelic series) | 10.2 upbm affinity estimate (log intensity, higher = more binding, comparable within an allelic series) | – | –
GGAAGCCA | 8.23 upbm affinity estimate (log intensity, higher = more binding, comparable within an allelic series) | 8.17 upbm affinity estimate (log intensity, higher = more binding, comparable within an allelic series) | – | –
CTATAATA | 11.6 upbm affinity estimate (log intensity, higher = more binding, comparable within an allelic series) | 10.8 upbm affinity estimate (log intensity, higher = more binding, comparable within an allelic series) | – | –
CCCGACAG | 8.07 upbm affinity estimate (log intensity, higher = more binding, comparable within an allelic series) | 8.17 upbm affinity estimate (log intensity, higher = more binding, comparable within an allelic series) | – | –
AATTTTGA | 11.1 upbm affinity estimate (log intensity, higher = more binding, comparable within an allelic series) | 10.2 upbm affinity estimate (log intensity, higher = more binding, comparable within an allelic series) | – | –
ACAGCTCT | 8.24 upbm affinity estimate (log intensity, higher = more binding, comparable within an allelic series) | 8.19 upbm affinity estimate (log intensity, higher = more binding, comparable within an allelic series) | – | –
GCTCAAGC | 8.08 upbm affinity estimate (log intensity, higher = more binding, comparable within an allelic series) | 8.25 upbm affinity estimate (log intensity, higher = more binding, comparable within an allelic series) | – | –
ATCAATCA | 11.7 upbm affinity estimate (log intensity, higher = more binding, comparable within an allelic series) | 10.5 upbm affinity estimate (log intensity, higher = more binding, comparable within an allelic series) | – | –

Sequence | binding signal [1] | binding signal [2] | binding signal [3] | binding signal [4]
CCCCTCTC | 8.15 upbm affinity estimate (log intensity, higher = more binding, comparable within an allelic series) | 8.2 upbm affinity estimate (log intensity, higher = more binding, comparable within an allelic series) | – | –
CCGCGAAG | 8.14 upbm affinity estimate (log intensity, higher = more binding, comparable within an allelic series) | 8.32 upbm affinity estimate (log intensity, higher = more binding, comparable within an allelic series) | – | –
CCCGGAAG | 7.9 upbm affinity estimate (log intensity, higher = more binding, comparable within an allelic series) | 8.04 upbm affinity estimate (log intensity, higher = more binding, comparable within an allelic series) | – | –
GGCATGCC | 8.37 upbm affinity estimate (log intensity, higher = more binding, comparable within an allelic series) | 8.31 upbm affinity estimate (log intensity, higher = more binding, comparable within an allelic series) | – | –
CCTAGAGA | 8.06 upbm affinity estimate (log intensity, higher = more binding, comparable within an allelic series) | 8.18 upbm affinity estimate (log intensity, higher = more binding, comparable within an allelic series) | – | –
CCTAGGAC | 7.82 upbm affinity estimate (log intensity, higher = more binding, comparable within an allelic series) | 8.1 upbm affinity estimate (log intensity, higher = more binding, comparable within an allelic series) | – | –
AGCAGCTC | 8.01 upbm affinity estimate (log intensity, higher = more binding, comparable within an allelic series) | 8.09 upbm affinity estimate (log intensity, higher = more binding, comparable within an allelic series) | – | –
CTCGATCC | 8.2 upbm affinity estimate (log intensity, higher = more binding, comparable within an allelic series) | 8.33 upbm affinity estimate (log intensity, higher = more binding, comparable within an allelic series) | – | –
CGTAATCA | 11.9 upbm affinity estimate (log intensity, higher = more binding, comparable within an allelic series) | 10.6 upbm affinity estimate (log intensity, higher = more binding, comparable within an allelic series) | – | –
ATTACGAA | 11.4 upbm affinity estimate (log intensity, higher = more binding, comparable within an allelic series) | 10.3 upbm affinity estimate (log intensity, higher = more binding, comparable within an allelic series) | – | –
CGCCTTGA | 8.09 upbm affinity estimate (log intensity, higher = more binding, comparable within an allelic series) | 8.15 upbm affinity estimate (log intensity, higher = more binding, comparable within an allelic series) | – | –
ACTTACCG | 9.9 upbm affinity estimate (log intensity, higher = more binding, comparable within an allelic series) | 9.28 upbm affinity estimate (log intensity, higher = more binding, comparable within an allelic series) | – | –
ATAACCTC | 9.88 upbm affinity estimate (log intensity, higher = more binding, comparable within an allelic series) | 9.24 upbm affinity estimate (log intensity, higher = more binding, comparable within an allelic series) | – | –
TCAATGAA | 10.1 upbm affinity estimate (log intensity, higher = more binding, comparable within an allelic series) | 9.63 upbm affinity estimate (log intensity, higher = more binding, comparable within an allelic series) | – | –
CGGCCGAC | 7.76 upbm affinity estimate (log intensity, higher = more binding, comparable within an allelic series) | 8.04 upbm affinity estimate (log intensity, higher = more binding, comparable within an allelic series) | – | –
CTCTAGGA | 8.21 upbm affinity estimate (log intensity, higher = more binding, comparable within an allelic series) | 8.12 upbm affinity estimate (log intensity, higher = more binding, comparable within an allelic series) | – | –
CCGTAGCC | 8.11 upbm affinity estimate (log intensity, higher = more binding, comparable within an allelic series) | 8.21 upbm affinity estimate (log intensity, higher = more binding, comparable within an allelic series) | – | –
AGAGAGCG | 8.15 upbm affinity estimate (log intensity, higher = more binding, comparable within an allelic series) | 8.26 upbm affinity estimate (log intensity, higher = more binding, comparable within an allelic series) | – | –
ATAAGCAC | 9.96 upbm affinity estimate (log intensity, higher = more binding, comparable within an allelic series) | 9.46 upbm affinity estimate (log intensity, higher = more binding, comparable within an allelic series) | – | –
AACTTACA | 9.85 upbm affinity estimate (log intensity, higher = more binding, comparable within an allelic series) | 9.42 upbm affinity estimate (log intensity, higher = more binding, comparable within an allelic series) | – | –
GGTGGCCA | 8.06 upbm affinity estimate (log intensity, higher = more binding, comparable within an allelic series) | 8.37 upbm affinity estimate (log intensity, higher = more binding, comparable within an allelic series) | – | –
CATGGGGG | 7.84 upbm affinity estimate (log intensity, higher = more binding, comparable within an allelic series) | 7.96 upbm affinity estimate (log intensity, higher = more binding, comparable within an allelic series) | – | –
CGGCGGGC | 8.42 upbm affinity estimate (log intensity, higher = more binding, comparable within an allelic series) | 8.3 upbm affinity estimate (log intensity, higher = more binding, comparable within an allelic series) | – | –
TATTTTGA | 9.82 upbm affinity estimate (log intensity, higher = more binding, comparable within an allelic series) | 9.39 upbm affinity estimate (log intensity, higher = more binding, comparable within an allelic series) | – | –
